Experimental data taken from PubChem BioAssay AID1159580 (chemical genetic matrix, 2015).
“And” between values parts separate entries of the source, which are not always exact repeats. Identical values can stand only once. About 2,000 (36%) of roughly 5,500 compounds were called active. Not shown: some 18% with an inconclusive outcome. Cut-off read from the data, not from the text of the source: active = normalized growth mostly below about 0.91 (no sharp cut-off); inconclusive = no clear call, values can overlap the other calls; inactive = mostly above about 0.92. The list shows a part of the results.

Assay: chemical genetic growth profiling, strain panel (AID 1159580);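 note: tested at 20 µM; growth read once vehicle control cultures reached saturation at 30 °C; 1 = growth at the plate median or of vehicle wells; lower values mean less growth of the strain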
Conditions: S. cerevisiae deletion strains, growth OD

Measured: normalized growth

CC1(C)S[C@@H]2[C@H](NC(=O)COc3ccccc3)C(=O)N2[C@H]1C(=O)O
inactive: locus YAL013W, strain DEP1, active compounds read low 1 | locus YAL021C, strain ccr4, active compounds read low 1.01 | locus YAL026C, strain drs2, active compounds read low 1 | locus YAL030W, strain snc1, active compounds read low 0.989 | locus YBL061C, strain skt5, active compounds read low 0.985 | locus YBR009C, strain hhf1, active compounds read low 1.01 | locus YBR021W, strain FUR4, active compounds read low 1.02 | locus YBR023C, strain chs3, active compounds read low 0.996 | locus YBR171W, strain sec66, active compounds read low 0.969 | locus YBR229C, strain ROT2, active compounds read low 1 | locus YBR231C, strain swc5, active compounds read low 0.975 | locus YBR279W, strain paf1, active compounds read low 0.999 | locus YCL011C, strain gbp2, active compounds read low 1 | locus YCL016C, strain dcc1, active compounds read low 1.02 | locus YCL029C, strain bik1, active compounds read low 1.04 | locus YCL069W, strain vba3, active compounds read low 0.993 | locus YCR088W, strain abp1, active compounds read low 0.997 | locus YDL005C, strain med2, active compounds read low 0.994 | locus YDL035C, strain GPR1, active compounds read low 1.01 | locus YDL040C, strain nat1, active compounds read low 0.993 | locus YDL074C, strain BRE1, active compounds read low 1.01 | locus YDL101C, strain DUN1, active compounds read low 1.01 | locus YDL134C, strain PPH21, active compounds read low 1.01 | locus YDL185W, strain tfp1, active compounds read low 1.01 | locus YDL192W, strain arf1, active compounds read low 1.03 | locus YDR001C, strain nth1, active compounds read low 0.99 | locus YDR069C, strain doa4, active compounds read low 0.98 | locus YDR101C, strain arx1, active compounds read low 1.02 | locus YDR137W, strain rgp1, active compounds read low 0.975 | locus YDR150W, strain NUM1, active compounds read low 0.999 | locus YDR159W, strain sac3, active compounds read low 1 | locus YDR162C, strain NBP2, active compounds read low 1.01 | locus YDR195W, strain ref2 0.955 | locus YDR297W, strain sur2, active compounds read low 0.991 | locus YDR318W, strain mcm21, active compounds read low 1.02 | locus YDR334W, strain swr1, active compounds read low 0.993 | locus YDR335W, strain msn5, active compounds read low 0.986 | locus YDR388W, active compounds read low 1.02 | locus YDR392W, strain spt3, active compounds read low 1.03 | locus YDR502C, strain sam2, active compounds read low 1.03 | locus YEL003W, strain gim4, active compounds read low 0.997 | locus YEL037C, strain rad23, active compounds read low 0.992 | locus YEL061C, strain CIN8 (second series), active compounds read low 0.986 | locus YEL061C, strain CIN8, active compounds read low 1 | locus YER015W, strain faa2, active compounds read low 0.999 | locus YER016W, strain bim1, active compounds read low 1 | locus YER110C, active compounds read low 1.02 | locus YER111C, strain swi4, active compounds read low 0.99 | locus YER155C, strain BEM2 (second series), active compounds read low 0.977 | locus YER155C, strain BEM2, active compounds read low 0.999 | locus YER167W, strain BCK2, active compounds read low 1 | locus YFR010W, strain ubp6, active compounds read low 0.98 | locus YGL078C, strain dbp3, active compounds read low 1.02 | locus YGL086W, strain mad1, active compounds read low 1.01 | locus YGL167C, strain pmr1, active compounds read low 0.996 | locus YGL173C, strain kem1, active compounds read low 0.991 | locus YGL227W, strain vid30, active compounds read low 0.984 | locus YGL240W, strain doc1, active compounds read low 0.976 | locus YGL248W, strain PDE1, active compounds read low 1.01 | locus YGL253W, strain hxk2, active compounds read low 0.998 | locus YGR078C, strain PAC10, active compounds read low 1.01 | locus YGR135W, strain pre9, active compounds read low 1.02 | locus YGR229C, strain SMI1, active compounds read low 1.01 | locus YGR252W, strain gcn5, active compounds read low 1.02 | locus YHR013C, strain ard1, active compounds read low 1 | locus YHR027C, strain rpn1, active compounds read low 1.01 | locus YHR030C, strain SLT2, active compounds read low 1.01 and 0.967 | locus YHR079C, strain IRE1 (second series), active compounds read low 1.02 | locus YHR079C, strain IRE1, active compounds read low 0.98 | locus YHR094C, strain hxt1, active compounds read low 1.02 | locus YHR129C, strain ARP1, active compounds read low 1 | locus YHR142W, strain chs7, active compounds read low 1.01 | locus YHR200W, strain rpn10, active compounds read low 1.02 | locus YIL066C, strain RNR3, active compounds read low 1.01 | locus YIL073C, strain SPO22, active compounds read low 1.07 | locus YIL125W, strain kgd1, active compounds read low 1.02 | locus YIR030C, strain dcg1, active compounds read low 1.03 | locus YJL092W, strain hpr5, active compounds read low 0.976 | locus YJL095W, strain BCK1 (second series), active compounds read low 0.99 | locus YJL095W, strain BCK1, active compounds read low 1.01 and 0.99 | locus YJL115W, strain asf1, active compounds read low 0.988 | locus YJL129C, strain trk1, active compounds read low 0.955 | locus YJL134W, strain LCB3, active compounds read low 1 | locus YJL154C, strain vps35, active compounds read low 0.988 | locus YJL164C, strain tpk1, active compounds read low 1.02 | locus YJL166W, strain qcr8, active compounds read low 0.953 | locus YJL168C, strain set2, active compounds read low 1.02 | locus YJL187C, strain SWE1 (second series), active compounds read low 1.01 | locus YJL187C, strain SWE1, active compounds read low 0.997 | locus YJR043C, strain POL32, active compounds read low 1.01 | locus YJR066W, strain TOR1, active compounds read low 0.92
